Laboratory results: PMC5540273 (PLoS ONE, 2017)

How the values were obtained:
Conditions in all cases: concentration: 1 μM, replicates: in singlicate; n = 1
[1] = system: MAP3K3
[2] = system: MAP3K4
[3] = system: MAP4K2
[4] = system: MAP4K3
[5] = system: MAP4K4
[6] = system: MAP4K5
[7] = system: MAPKAPK2
[8] = system: MAPKAPK5
[9] = system: MARK1
[10] = system: MARK2
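Further: KINOMEscan kinase panel screen.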

SMILES | %Inh [1] [%] | %Inh [2] [%] | %Inh [3] [%] | %Inh [4] [%] | %Inh [5] [%] | %Inh [6] [%] | %Inh [7] [%] | %Inh [8] [%] | %Inh [9] [%] | %Inh [10] [%]
CCn1c(-c2ccncc2)nc2cnccc21 [SB-735216] | 10 | 23 | 12 | 0 | 1 | 0 | 16 | 29 | 16 | 100
Nc1nccc2scc(-c3ccc4c(c3)CCN4C(=O)Cc3cc(F)ccc3F)c12 [GSK2587663] | 0 | 10 | 0 | 3 | 0 | 9 | 20 | 0 | 0 | 0
Cc1ccc(O)cc1Nc1cc(C(F)(F)F)nc2ccc(-c3ccncc3)cc12 [GW630823] | 0 | 0 | 0 | 0 | 0 | 0 | 0 | 0 | 0 | 9
Cn1ccc2ncnc(Oc3ccc(NC(=O)Nc4cccnc4)c(Cl)c3)c21 | 0 | 2 | 0 | 0 | 0 | 0 | 0 | 0 | 0 | 0
OCCOCCn1ccc2ncnc(Nc3ccc(Oc4cccc(Cl)c4)c(Cl)c3)c21 | 0 | 0 | 0 | 0 | 0 | 0 | 0 | 0 | 25 | 0
Nc1n[nH]c2nnc(-c3ccccc3)cc12 [SB-517389] | 0 | 32 | 0 | 0 | 3 | 0 | 5 | 0 | 0 | 0
Nc1nc(-c2ccccn2)c(-c2ccnc3ccccc23)s1 [GW548057] | 0 | 4 | 0 | 0 | 4 | 0 | 0 | 0 | 0 | 0
Cl.c1ccc(Cn2ccc3cc(Nc4ncnc5ccccc45)ccc32)cc1 [GW275568] | 0 | 5 | 0 | 1 | 4 | 3 | 7 | 0 | 17 | 28
COc1ccc(NC(=O)Nc2ccc(C)c(-c3ccc(C(=O)Nc4ccncc4)cc3)c2)cc1 [GSK1398475] | 0 | 0 | 0 | 0 | 0 | 0 | 6 | 0 | 0 | 0
Cl.c1ccc(Cn2ncc3cc(Nc4ncnc5ccccc45)ccc32)cc1 [GW273749] | 0 | 0 | 0 | 0 | 0 | 0 | 13 | 0 | 0 | 0
COc1ccc(-c2oc3ncnc(N)c3c2-c2ccc(OC)cc2)cc1 [SB-589132] | 0 | 0 | 0 | 0 | 0 | 0 | 19 | 0 | 0 | 0
COc1cc2c(Nc3cccc(NC(=O)c4ccccc4)c3)ncnc2cc1OCCCN1CCOCC1 [GSK223810] | 0 | 18 | 0 | 9 | 0 | 43 | 5 | 0 | 11 | 0
Fc1cccc(COc2ccc(Nc3ncnc4sc(-c5ccc[nH]5)cc34)cc2Cl)c1 [GW707818] | 0 | 11 | 7 | 4 | 5 | 3 | 9 | 0 | 12 | 1
Cl.Fc1ccccc1COc1ccc(Nc2ncnc3ccc(-c4nnc(C(F)(F)F)o4)cc23)cc1Cl [GW424170] | 0 | 15 | 0 | 0 | 0 | 0 | 0 | 0 | 0 | 0
Clc1cc(Nc2ncnc3cc[nH]c23)ccc1OCc1ccccn1 | 27 | 10 | 0 | 0 | 4 | 6 | 5 | 0 | 13 | 0
CN1CCC(n2cnc(-c3ccc(F)cc3)c2-c2ccnc(NC3CCNCC3)n2)CC1 [SB-229482] | 0 | 1 | 12 | 0 | 0 | 0 | 8 | 6 | 8 | 13
Fc1ccc(Nc2nccc(-c3c(-c4ccc(Cl)cc4)nn4ncccc34)n2)cc1F [GW829058] | 40 | 17 | 34 | 0 | 1 | 6 | 3 | 0 | 16 | 15
Cl.O=S(=O)(c1cccc(F)c1)c1ccc(Nc2ncnc3cc(Br)sc23)cc1Cl [GSK306886] | 0 | 9 | 0 | 0 | 0 | 0 | 0 | 0 | 0 | 0
CN1c2ccc(-c3ccc(C(=O)NCCO)cc3)cc2-c2[nH]ncc2S1(=O)=O | 40 | 0 | 26 | 11 | 27 | 25 | 0 | 0 | 38 | 24
Oc1ccc2ncnc(Nc3ccc(OCc4ccccc4)cc3)c2c1 [GI262866] | 0 | 2 | 0 | 11 | 4 | 0 | 16 | 0 | 0 | 0
Cl.Cn1ccc(-c2cccc(Nc3ccnc4cc(-c5nccs5)ccc34)c2)n1 [GW525701] | 0 | 10 | 14 | 0 | 20 | 0 | 21 | 0 | 28 | 100

SMILES | %Inh [1] [%] | %Inh [2] [%] | %Inh [3] [%] | %Inh [4] [%] | %Inh [5] [%] | %Inh [6] [%] | %Inh [7] [%] | %Inh [8] [%] | %Inh [9] [%] | %Inh [10] [%]
Cl.Cl.c1ccc(-c2cc3ccncc3cc2OC2CCNCC2)cc1 [GSK1122999] | 0 | 18 | 0 | 0 | 10 | 0 | 25 | 0 | 0 | 0
FC(F)(F)c1cc(Nc2nccc(-c3c(-c4ccc(Cl)cc4)nn4ncccc34)n2)ccc1Cl [GW829351] | 0 | 0 | 0 | 0 | 0 | 0 | 0 | 0 | 0 | 0
CCC(CC)(CC)n1cnc2c(N)ncnc21 [SKF-97620] | 0 | 0 | 25 | 0 | 0 | 0 | 0 | 10 | 24 | 15
Fc1cccc(COc2ccc(Nc3ncnc4nn5ccccc5c34)cc2Cl)c1 [GW689066] | 0 | 0 | 0 | 0 | 0 | 0 | 4 | 0 | 0 | 0
COC(=O)c1c(-c2ccccc2)c2cc(Cl)ccc2c(=O)n1Cc1ccc(S(C)(=O)=O)cc1 | 26 | 0 | 3 | 13 | 0 | 0 | 24 | 0 | 0 | 0
O=C(CCO)NCCn1ccc2ncnc(Nc3ccc(Oc4cccc(C(F)(F)F)c4)c(Cl)c3)c21 | 0 | 0 | 0 | 3 | 3 | 0 | 0 | 0 | 0 | 4
CCc1nc(-c2cccc(C)c2)c(-c2ccnc(NC(=O)c3ccccc3)c2)s1 | 22 | 0 | 0 | 0 |  | 0 | 0 | 0 |  | 0
CCCc1ccc(S(=O)(=O)NC2CCN(c3ccnc(Nc4ccc(OC)cc4)n3)C2)cc1 (stereo not drawn) [GSK1379737] | 0 | 0 | 0 | 0 | 0 | 0 | 29 | 0 | 0 | 0
Nc1nc(-c2cccnc2)c(-c2ccnc3ccccc23)s1 [GW684083] | 0 | 0 | 0 | 0 | 16 | 0 | 14 | 0 | 0 | 0
CSc1nn2c(=O)cc(N3CCOCC3)nc2n1Cc1cccc(Cl)c1Cl [GSK2347225] | 0 | 31 | 0 | 42 | 22 | 12 | 22 | 0 | 0 | 0
CS(=O)(=O)CCNCc1ccc(-c2ccc3ncnc(Nc4ccc(OCc5ccccc5)c(Cl)c4)c3c2)o1.Cl [GW574783] | 0 | 0 | 0 | 1 | 0 | 5 | 16 | 0 | 0 | 0
CC(=O)Nc1n[nH]c2ncc(-c3ccccc3)cc12 [SB-548492] | 37 | 11 | 25 | 0 | 0 | 4 | 5 | 8 | 11 | 5
C[C@H]1CC[C@@H](C(=O)Nc2ccccc2)CN1c1cc(-c2ccc3c(N)n[nH]c3c2)nc(N)n1 [GSK2283293] | 34 | 5 | 0 | 0 | 7 | 0 | 22 | 0 | 0 | 0
O=C(Nc1ccccc1)Nc1ccc(Oc2ccc3nccn3n2)cc1 | 9 | 21 | 0 | 0 | 0 | 0 | 0 | 0 | 0 | 0
O=C(Nc1n[nH]c2nc(-c3ccco3)c(Br)cc12)c1ccc(CN2CCCC2)cc1.O=C(O)[C@H](O)[C@@H](O)C(=O)O [SB-742352] | 0 | 4 | 34 | 0 | 4 | 24 | 0 | 0 | 0 | 1
CS(=O)(=O)CCNCc1nc(-c2ccc3ncnc(Nc4ccc(OCc5cccc(F)c5)c(Cl)c4)c3c2)cs1.Cl [GW583340] | 0 | 4 | 0 | 0 | 0 | 0 | 4 | 0 | 0 | 0
Cn1ccc2ncnc(Nc3ccc(Oc4cccc(Cl)c4)c(Cl)c3)c21 | 15 | 17 | 14 | 0 | 1 | 0 | 0 | 14 | 0 | 25
N#Cc1ccc(Oc2ccc(Nc3ncnc4cc[nH]c34)cc2Cl)cc1 | 27 | 9 | 0 | 24 | 37 | 27 | 0 | 21 | 3 | 0
CC(C)(C)OC(=O)NC1CCCN(c2cc(-c3ccc4c(N)n[nH]c4c3)nc(N)n2)C1 (stereo not drawn) [GSK2286096] | 0 | 17 | 0 | 3 | 0 | 0 | 0 | 0 | 0 | 0
Nc1nc(-c2ccc3c(N)n[nH]c3c2)cc(N2CCCCC2)n1 [GSK2228768] | 0 | 2 | 0 | 0 | 0 | 0 | 3 | 0 | 0 | 0
